Bioassay records as filed in PubChem.
GLS inh: blocks human kidney-isoform glutaminase activity; O94925; GLS enzymatic activity, qHTS titration; Potency, µM (highest dose often 45.5 µM), for inactives: at the top dose activity change, negative = inhibition, hits mostly inhibitors; 410,000 tested, 0.21% active
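Enzyme dispensed in phosphate buffer (45 mM, pH 8.2, 0.02% Tween-20), compounds pinned in, then 1 mM L-glutamine solution and the glutamate oxidase–HRP–Amplex Red mix added; fluorescence read immediately and again after 30 min at room temperature.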
TrxR1 substrate: substrates of rat thioredoxin reductase 1; purified TrxR1 substrate turnover, NADPH consumption readout; 390,000 tested, 0.01% active; Potency, µM (top dose mostly 114 µM), without a hit: at the top dose activity change, negative = substrate turnover; O89049; also: nearly all actives have a fitted effect of over 50% in size
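Rat TrxR1, dispensed at 90 nM, was prereduced with 400 uM NADPH (final) for 5 min at ~22 deg C, then incubated with compound 15 min before 400 uM selenite. A first-read NADPH fluorescence drop versus no-compound background flagged substrates.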
Sfp inh: Sfp phosphopantetheinyl transferase inhibition; Biochemical Sfp PPTase activity, qHTS; Potency, µM, for inactives: largest response in the series, negative = inhibition, actives largely listed as inhibitors; 310,000 tested, 3.5% active; Q9F4F7; AID 1490;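 also: the enzyme is Sfp with the accession as filed and its product quenches rhodamine fluorescence; 0% = enzyme reaction without inhibitor and -100% = no enzyme wells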
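Compounds were incubated with enzyme (final 15 nM) for 15 min at room temperature before substrate addition started the reaction. Fluorescence at 525 nm excitation, 598 nm emission was recorded immediately and after 30 minutes.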
GCN5L2 inh: GCN5L2 (KAT2A) acetyltransferase inhibition | Potency, µM (titrated, usually from 58.9 µM), without a hit: top-dose activity change, negative = inhibition, usual class: inhibitors | Q92830 | GCN5L2 HAT assay, ThioGlo1 CoA-SH fluorescence | 390,000 tested, 0.21% active | AID 504327
Target sequence (Q92830 whole entry, looked up): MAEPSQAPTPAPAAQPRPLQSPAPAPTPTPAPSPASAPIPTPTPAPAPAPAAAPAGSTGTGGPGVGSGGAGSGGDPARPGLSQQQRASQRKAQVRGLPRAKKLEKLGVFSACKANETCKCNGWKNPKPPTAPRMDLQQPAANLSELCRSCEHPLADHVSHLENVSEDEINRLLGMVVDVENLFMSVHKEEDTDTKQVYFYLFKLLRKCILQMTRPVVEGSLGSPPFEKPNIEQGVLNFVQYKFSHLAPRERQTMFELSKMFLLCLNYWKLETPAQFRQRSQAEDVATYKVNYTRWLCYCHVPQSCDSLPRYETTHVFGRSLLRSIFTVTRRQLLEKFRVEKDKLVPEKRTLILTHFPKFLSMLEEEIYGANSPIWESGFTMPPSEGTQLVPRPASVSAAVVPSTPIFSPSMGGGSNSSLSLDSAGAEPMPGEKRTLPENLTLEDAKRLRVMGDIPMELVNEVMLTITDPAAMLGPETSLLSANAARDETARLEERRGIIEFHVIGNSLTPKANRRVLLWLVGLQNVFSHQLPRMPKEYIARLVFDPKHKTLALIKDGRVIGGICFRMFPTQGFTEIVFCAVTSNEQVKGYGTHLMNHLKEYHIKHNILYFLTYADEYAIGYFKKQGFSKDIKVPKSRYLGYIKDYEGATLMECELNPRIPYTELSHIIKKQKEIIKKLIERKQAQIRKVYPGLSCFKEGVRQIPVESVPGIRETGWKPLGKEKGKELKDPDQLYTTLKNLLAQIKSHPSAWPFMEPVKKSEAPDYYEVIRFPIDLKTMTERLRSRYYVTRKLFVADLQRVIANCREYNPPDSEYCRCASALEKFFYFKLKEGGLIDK
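Fluorescence readout, Ex340nm/Em540nm: ThioGlo1 (50uM final) reacts with free CoA thiol released as 20nM GCN5L2 acetylates H3(1-25) peptide (75uM) using acetyl-CoA (70uM). Compound and enzyme sat 15 min beforehand; 20 min room-temperature reaction.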
TrxR1 inh: rat TrxR1 inhibition. recombinant rTrxR1, NADPH fluorescence consumption, selenite substrate. Potency, µM (doses to about 114 µM), for inactives: top-dose activity change, negative = inhibition, actives largely listed as inhibitors. 390,000 tested, 1% active; also: nearly all actives have a fitted effect of over 65% in size
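Rat TrxR1 (90 nM in the dispensed reagent) was pre-reduced with 400 uM NADPH for 5 min at room temperature, then incubated with compound for 15 min. After 400 uM selenite was added, NADPH fluorescence (Ex 340/Em 450 nm) was followed for 8 min.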
VDR inh: vitamin D3 receptor (human) inhibition; P11473; VDR-SRC2-3 peptide fluorescence polarization, 2 h; Potency, µM, inactives show max response, negative = inhibition, actives largely listed as inhibitors; 400,000 tested, 0.93% active; AID 504847
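Fluorescence polarization assay of small-molecule disruption of VDR binding to coregulator peptide SRC2-3. Compounds and controls pin-transferred, then read after 2 h incubation at ambient room temperature.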
* hit, by the source's call; ? = inconclusive; · = no result given; ! = repeats disagree; [ ] = dose if it differs, or a comment. Compounds with a hit are over-represented: about 3.8% of the library has one in this group of screens. Calls follow the shape of the dose curve; as a rule, active = well fitted curve in the direction sought with a large enough effect; inconclusive = small, poorly fitted or top-dose-only effect, or another doubt; inactive = no such curve, though single readings can be large; an effect the other way counts as inactive or inconclusive. Unless noted, % is scaled to controls: 0 for no effect and ±100 for the full control effect; potency is read from the fitted curve at half-maximal effect.

SMILES	GLS inh	TrxR1 substrate	Sfp inh	GCN5L2 inh	TrxR1 inh	VDR inh
Cc1onc(-c2c(Cl)cccc2Cl)c1C(=O)c1ccccc1	0.0%	9.2%[57.1 µM]	-1.0%	-8.9%	25.2%[57.1 µM]	-8.8%
COc1cccc(-c2cncnc2NCc2ccccc2OC)c1	·	·	2.9%	-13.4%	·	?
CCOc1cc(/C=C2\N=C(SC(C)C(N)=O)N(c3ccc(OC(F)F)cc3)C2=O)ccc1O (stereo not drawn)	-0.4%	-6.9%	44.7µM*	-1.1%	23.7%	-14.0%
Cc1nc(-c2ccccn2)nc(SCC(=O)N2CCOCC2)c1Cl	7.6%	-1.2%	15.8µM*	-3.8%	20.2%	-8.4%
O=C(c1ccccc1)C(CN1CCCCC1)c1ccccc1 (stereo not drawn)	2.3%	4.3%	·	·	25.1µM*	25.1µM*
CCOC(=O)C1CCN(Cc2cc(=O)oc3cc(C)c(Cl)cc23)CC1	20.0%	-4.0%	12.7%	-20.8%	-8.0%	?
O=C(Cc1c[nH]c2ccccc12)N1CCN(S(=O)(=O)c2ccc(F)cc2)CC1	1.4%	·	·	·	·	·
CCOc1cc(C(=O)Nc2ccc3nc(Nc4cccc(Cl)c4)cc(C)c3c2)cc(OCC)c1OCC	3.3%	7.4%	·	-17.0%	2.0%	2.4%
CCN(CC)S(=O)(=O)c1cccc(NC(=O)COC(=O)CCc2nc3ccccc3s2)c1	-5.6%	-11.6%	3.9%	-10.8%	4.3%	7.2%
CN1CCN(C(=S)C(=O)Nc2ccccc2)CC1	10.0%	9.3%[57.1 µM]	50.1µM*	-1.3%	13.0%[57.1 µM]	-8.5%
CC1(C)C(=O)Nc2ccccc2N1C(=O)COC(=O)c1cccc(O)c1	-5.5%	0.0%	·	-12.1%	16.7%	2.9%
CCCN1C(=O)c2ccc(C(=O)NCc3ccco3)cc2C1=O	2.4%	14.9%	44.7µM*	-1.0%	?	-22.0%
COc1ccc(/C=N/Nc2cc(N3CCCC3)nc(N3CCCC3)n2)cc1	0.0%	-0.1%	50.1µM*	-12.9%	30.3%	?
CC1=C(C(=O)Nc2ccccc2)C(c2ccc(C)o2)n2c(s/c(=C\c3ccco3)c2=O)=N1 (stereo not drawn)	-18.9%	-17.0%	50.1µM*	-28.6%	?	17.9%
COc1ccc(Oc2ccc(N/C=C/C(=O)C(C)(C)C)cc2)cc1	-2.6%	-7.6%	?	12.8%	12.1%	-12.9%
Cc1cc(=S)c2cccc(C)c2[nH]1	0.0%	6.1%[57.1 µM]	35.5µM*	1.0%	9.9%[57.1 µM]	-3.0%
O=C(c1ccccc1Br)N1CCC(c2nc3ccccc3s2)CC1	-0.1%	-8.2%	-9.2%	-4.1%	6.4%	-13.6%
CC(=O)N(CCC(Cc1ccccc1)c1ccco1)Cc1ccco1 (stereo not drawn)	-13.3%	-0.1%	44.7µM*	1.7%	?	?
CCCS(=O)(=O)NC(=O)C1(C)CCN(C(=O)c2ccc3ccccc3n2)C1 (stereo not drawn)	20.3%	·	·	·	·	·
COc1ccc(CNc2ncncc2-c2ccoc2)c(OC)c1	·	·	1.6%	-9.6%	·	50.1µM*
Cc1cc(NC(=O)COc2ccc(C(C)(C)C)cc2)no1	-4.3%	4.9%	16.1%	-3.7%	9.3%	16.3%
CN1Cc2sc(NC(=S)NC(=O)c3ccccc3)c(C#N)c2CC1(C)C	?	-2.7%[57.1 µM]	31.6µM*	-4.3%	?	?
COc1ccc(/C=C2/SC(=S)N(NS(=O)(=O)c3ccc(C)cc3)C2=O)cc1	7.8%	-9.0%	-9.8%	-12.2%	10.4%	-7.8%
COc1ccc2[nH]cc(CCN=C(NC(=O)c3ccccc3OC)Nc3nc(C)cc(C)n3)c2c1	-4.8%	-5.6%	·	-12.9%	16.8%[11.4 µM]	-21.5%
Cc1ccnc(NC(c2ccccc2)c2ccc3cccnc3c2O)c1 (stereo not drawn)	16.9%	9.3%[57.1 µM]	·	·	-76.7%[57.1 µM]	?
SMILES	GLS inh	TrxR1 substrate	Sfp inh	GCN5L2 inh	TrxR1 inh	VDR inh
COc1cc(NC2c3ccccc3C(=O)N2Cc2ccc3c(c2)OCO3)cc(OC)c1OC (stereo not drawn)	4.4%	-2.1%[57.1 µM]	8.1%	-6.1%	9.5%[57.1 µM]	-14.6%
CCOc1cccc2sc(N(CCCN(C)C)C(=O)c3ccc(S(=O)(=O)N(CC)Cc4ccccc4)cc3)nc12	1.6%	-4.8%	50.1µM*	-0.5%	11.5%	18.9%
O=C(c1ccc(CS(=O)(=O)c2ccc(Br)cc2)o1)N1CCOCC1	-8.6%	4.6%	13.8%	-5.1%	?	-18.0%
COc1cccc(C2NC(=S)NC3=C2CCc2ccccc23)c1 (stereo not drawn)	-10.8%	-1.8%	50.1µM*	-6.8%	0.5%	-20.2%
O=c1oc2ccc3ccccc3c2cc1-c1nc2c(s1)CCc1ccccc1-2	·	-1.8%	·	·	?	-5.7%
Nc1ccc2cn[nH]c2c1	32.7%	11.0%	-10.4%	-2.5%	19.5%	3.6%
O=C(O)C(c1ccccc1)N1C(=O)/C(=C/c2cccs2)SC1=S (stereo not drawn)	0.2%	-3.0%	-13.1%	-2.1%	15.2%	-15.9%
CCN1CCN(C(c2cccc(OC)c2OC)c2nnnn2Cc2ccco2)CC1 (stereo not drawn)	10.4%	-3.6%	13.0%	-3.8%	14.7%[57.1 µM]	-5.7%
O=C(CSc1nnc(CN2CCOCC2)n1-c1ccc(Cl)cc1)N1CCc2ccccc21	9.5%	13.3%[57.1 µM]	·	·	12.8%[57.1 µM]	79.4µM*
CCOC(=O)c1cc2c(=O)n3ccccc3nc2n(Cc2ccco2)c1=NC(=O)c1ccc(OC)cc1OC	1.7%	98.8%	44.7µM*	-0.2%	-59.6%	?
CN(C)S(=O)(=O)c1ccc(NC(=S)NC(=O)c2cccs2)cc1	4.0%	-4.7%[57.1 µM]	31.6µM*	-0.6%	?	-12.7%
CCCCN(C=O)c1c(CC)nc2c(OCc3cc(Cl)cc(Cl)c3)cccn12	4.9%	·	·	·	·	·
CN(C)CC(C(=O)c1ccccc1)c1ccccc1 (stereo not drawn)	-0.7%	6.0%	-13.8%	-0.4%	?	50.1µM*
CC(=O)Nc1ccc(S(=O)(=O)N(Cc2cc3ccc(C)cc3[nH]c2=O)CC2CCCO2)cc1 (stereo not drawn)	1.3%	13.0%	13.1%	-6.9%	18.3%	12.1%
O=c1oc2cc(O)ccc2cc1-c1nc2c(s1)CCc1ccccc1-2	22.1%	29.6%	56.2µM*	-6.9%	-16.8%	-15.9%
O=C1CSC(=S)N1N=Cc1ccc(OCc2ccccc2)cc1	17.9%	·	·	·	·	·
